Measurements from PubChem BioAssay (Tox21).
Results filed as inconclusive are left out. Activity calls are given as the source filed them. Unless noted, calls come from the whole dose curve; as a rule, active = well fitted curve in the direction sought with a large enough effect in the repeat runs; inconclusive = weak or mixed curves; inactive = flat fitted curve, though single readings scatter. Positions of bridges follow the written chain, without caps; N, C: chain ends. Non-standard residues stand in square brackets, D forms with d. Residues, ends and D or L forms follow the SMILES beside them. hArg = N=C(N)NCCCC[C@H](N)C(=O)O; Mpa = O=C(O)CCS

Experiments:
[1] = qHTS assay to test for compound auto fluorescence at 535 nm (green) in HEK293 cells (AID 720680)
[2] = qHTS assay to test for compound auto fluorescence at 460 nm (blue) in HEK293 cell free culture (AID 720681)
Procedure, shortened: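 Blue fluorescence (Ex 405/Em 460 nm, triamterene-equivalent) was read immediately after pin transfer of compound or DMSO into medium (DMEM, 10% FBS) without cells.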

[3] = qHTS assay to test for compound auto fluorescence at 535 nm (green) in HEK293 cell free culture (AID 720682)
Procedure, shortened: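 Intrinsic compound fluorescence is measured in culture medium containing 10% FBS, with excitation at 485 nm and detection at 535 nm, referenced to fluorescein.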

[4] = qHTS assay to test for compound auto fluorescence at 590 nm (red) in HEK293 cell free culture (AID 720683)
Procedure, shortened: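 Red-channel autofluorescence of compounds in culture medium (DMEM, 10% FBS), no cells, measured at 540/590 nm. Rose Bengal sodium is the reference fluorophore for equivalence.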

[5] = qHTS assay to test for compound auto fluorescence at 590 nm (red) in HepG2 cell free culture (AID 720684)
Procedure, shortened: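 Steps: dispense MEM/10% FBS medium, no cells; pin compound or DMSO vehicle; read red channel, Ex/Em 540/590 nm. Output given as Rose Bengal sodium equivalents.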

[6] = qHTS assay to test for compound auto fluorescence at 535 nm (green) in HepG2 cell free culture (AID 720686)
[7] = qHTS assay to test for compound auto fluorescence at 460 nm (blue) in HepG2 cells (AID 720687)
Procedure, shortened: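 Blue-channel autofluorescence (Ex/Em 405/460 nm, triamterene-equivalent) was measured after 1 hr compound exposure at 37 C, 5% CO2. Cells were HepG2, plated overnight at 37 C in MEM plus 10% FBS.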

[8] = biological target: Glucocorticoid receptor (Homo sapiens) (UniProt P04150); experiment: qHTS assay to identify small molecule agonists of the glucocorticoid receptor (GR) signaling pathway (AID 720691; active = well fitted activation curve with a large enough effect in the signal ratio in the repeat runs, not every such curve was filed as active; the % refers to the signal ratio)
Procedure, shortened: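 Reporter read-out: fluorescence intensity following 2 h room-temperature LiveBLAzer B/G FRET substrate loading. Prior step: GR-bla HeLa cells held 4 h, then treated 18 h at 37 C.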

[9] = biological target: Glucocorticoid receptor (Homo sapiens) (UniProt P04150); experiment: qHTS assay to identify small molecule antagonists of the glucocorticoid receptor (GR) signaling pathway (AID 720692; active = well fitted inhibition curve with a large enough effect in the signal ratio in the repeat runs, not every such curve was filed as active; the % refers to the signal ratio)
Procedure, shortened: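 Dexamethasone (5 nM final) stimulated a stably integrated GRE-beta-lactamase reporter in HeLa cells during 18 h co-incubation with compounds; signal was quantified as fluorescence intensity of B/G FRET substrate after 2 h.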

[10] = qHTS assay to test for compound auto fluorescence at 460 nm (blue) in HepG2 cell free culture (AID 720685)
Procedure, shortened: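 Compound (23 nL) or DMSO pinned into cell-free MEM with 10% FBS; blue fluorescence read at 405/460 nm excitation/emission, expressed as auto-fluorescence equivalency to triamterene.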
% is set by controls: 0 for no effect and ±100 for the full control effect.

Chain of Glucocorticoid receptor (Homo sapiens) (P04150 whole entry, looked up): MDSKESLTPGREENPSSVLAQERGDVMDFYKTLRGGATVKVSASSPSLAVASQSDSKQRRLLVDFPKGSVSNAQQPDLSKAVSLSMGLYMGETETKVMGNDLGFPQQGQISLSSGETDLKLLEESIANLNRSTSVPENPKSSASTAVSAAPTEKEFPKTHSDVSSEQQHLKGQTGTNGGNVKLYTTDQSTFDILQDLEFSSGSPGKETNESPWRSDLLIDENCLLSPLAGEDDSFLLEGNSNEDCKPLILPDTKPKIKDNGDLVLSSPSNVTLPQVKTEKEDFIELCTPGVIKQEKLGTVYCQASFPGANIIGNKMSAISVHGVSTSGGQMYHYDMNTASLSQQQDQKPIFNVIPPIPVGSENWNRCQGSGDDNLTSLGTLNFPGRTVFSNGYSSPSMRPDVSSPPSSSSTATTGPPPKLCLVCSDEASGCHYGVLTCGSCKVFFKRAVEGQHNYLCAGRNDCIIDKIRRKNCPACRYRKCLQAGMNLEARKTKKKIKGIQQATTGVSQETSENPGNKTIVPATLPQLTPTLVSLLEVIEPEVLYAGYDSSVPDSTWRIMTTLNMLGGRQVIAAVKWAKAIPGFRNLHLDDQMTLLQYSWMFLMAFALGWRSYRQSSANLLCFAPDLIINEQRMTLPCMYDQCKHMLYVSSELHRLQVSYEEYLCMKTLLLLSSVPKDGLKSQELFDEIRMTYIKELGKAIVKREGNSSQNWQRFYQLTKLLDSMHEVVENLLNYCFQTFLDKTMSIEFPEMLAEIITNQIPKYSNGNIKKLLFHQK

ONc1ccccc1
inactive: outcome [1] | outcome [2] | outcome [3] | outcome [4] | outcome [5] | outcome [6] | outcome [7] | Potency [8] | outcome [9]

CCCC(CC)c1ccccc1 (stereo not drawn)
inactive: outcome [1] | outcome [2] | outcome [3] | outcome [4] | outcome [5] | outcome [6] | outcome [7] | Potency [8] | outcome [9]

N#Cc1ccccc1O
inactive: outcome [1] | outcome [2] | outcome [3] | outcome [4] | outcome [5] | outcome [6] | outcome [7] | Potency [8] | outcome [9]

CCCCOC(=O)C(C)O (stereo not drawn)
inactive: outcome [1] | outcome [2] | outcome [3] | outcome [4] | outcome [5] | outcome [10] | outcome [6] | outcome [7] | Potency [8] | outcome [9]

CCCCOC(=O)[C@H](C)O
inactive: outcome [1] | outcome [2] | outcome [3] | outcome [4] | outcome [5] | outcome [6] | outcome [7] | Potency [8] | outcome [9]

CC/C(C)=N\O[Si](C)(O/N=C(\C)CC)O/N=C(\C)CC
inactive: outcome [1] | outcome [2] | outcome [3] | outcome [4] | outcome [5] | outcome [6] | outcome [7]

O=Cc1ccccc1Cl
inactive: outcome [1] | outcome [2] | outcome [3] | outcome [4] | outcome [5] | outcome [6] | outcome [7] | Potency [8] | outcome [9]

C=CCOC(=O)CCCCCC
inactive: outcome [1] | outcome [2] | outcome [3] | outcome [4] | outcome [5] | outcome [6] | outcome [7] | Potency [8] | outcome [9]

C/C=C(\C)C(=O)OCCc1ccccc1
inactive: outcome [1] | outcome [2] | outcome [3] | outcome [4] | outcome [5] | outcome [6] | outcome [7] | Potency [8] | outcome [9]

CCC(C)OC(C)CC (stereo not drawn)
inactive: outcome [1] | outcome [2] | outcome [3] | outcome [4] | outcome [5] | outcome [6] | outcome [7] | Potency [8] | outcome [9]

CC(=O)C(C)O (stereo not drawn)
inactive: outcome [1] | outcome [2] | outcome [3] | outcome [4] | outcome [10] | outcome [6] | outcome [7]

COP(=O)(O)OP(=O)(O)OC
inactive: outcome [1] | outcome [2] | outcome [3] | outcome [4] | outcome [5] | outcome [6] | outcome [7] | Potency [8]

N[C@@H](CSCCCO)C(=O)O
inactive: outcome [1] | outcome [2] | outcome [3] | outcome [4] | outcome [5] | outcome [6] | outcome [7] | outcome [9]

CC(C)=CCC[C@@](C)(O)[C@H]1CC=C(C)CC1
inactive: outcome [1] | outcome [2] | outcome [3] | outcome [4] | outcome [5] | outcome [6] | outcome [7] | Potency [8] | outcome [9]

O=C(O)[C@H](O)c1ccccc1
inactive: outcome [1] | outcome [2] | outcome [3] | outcome [4] | outcome [10] | outcome [6] | outcome [7]

CCOCCOCC
inactive: outcome [1] | outcome [2] | outcome [3] | outcome [4] | outcome [5] | outcome [6] | outcome [7] | Potency [8] | outcome [9]

Cc1cc(-c2ccccc2)nnc1NCCN1CCOCC1
inactive: outcome [1] | outcome [2] | outcome [3] | outcome [4] | outcome [6] | outcome [7]

CC(S)C(C)S (stereo not drawn)
inactive: outcome [1] | outcome [2] | outcome [3] | outcome [4] | outcome [10] | outcome [6] | outcome [7] | Potency [8] | outcome [9]

CCC/C=C(\C=O)CC
inactive: outcome [1] | outcome [2] | outcome [3] | outcome [4] | outcome [10] | outcome [6] | outcome [7] | Potency [8]

CC(=O)CCc1ccc(OC(C)=O)cc1
inactive: outcome [1] | outcome [2] | outcome [3] | outcome [4] | outcome [10] | outcome [6] | outcome [7] | Potency [8] | outcome [9]

CC1(C)Oc2ccc(C#N)cc2[C@@H](N2CCCC2=O)[C@@H]1O
inactive: outcome [1] | outcome [2] | outcome [3] | outcome [4] | outcome [6] | outcome [7] | Potency [8] | outcome [9]

C=C(C)C1CC=C(C)C(=O)C1 (stereo not drawn)
inactive: outcome [1] | outcome [2] | outcome [3] | outcome [4] | outcome [10] | outcome [6] | outcome [7] | Potency [8] | outcome [9]

O=C(O)CCCCCC(=O)O
inactive: outcome [1] | outcome [2] | outcome [3] | outcome [4] | outcome [10] | outcome [6] | outcome [7] | Potency [8] | outcome [9]

C=CC(=O)CCCCC
inactive: outcome [1] | outcome [2] | outcome [3] | outcome [4] | outcome [10] | outcome [6] | outcome [7]

CCO
inactive: outcome [1] | outcome [2] | outcome [3] | outcome [4] | outcome [6] | outcome [7] | Potency [8]

O=C1c2ccccc2C(=O)c2cc(Cl)ccc21
inactive: fluorescence, % of fluorescein [1] 0.0004% [at 3.72 µM] | fluorescence, % of fluorescent control [2] -0.0102% [at 3.72 µM] | activity change [3] -0.0107% [at 3.72 µM] | fluorescence, % of fluorescent control [4] -0.094% [at 3.72 µM] | fluorescence, % of fluorescein control [6] -0.0292% [at 3.72 µM] | fluorescence, % of fluorescent control [7] -0.0186% [at 3.72 µM] | activation [8] -4.3% [at 6.9 µM] | activity change, negative = inhibition [9] -15.1% [at 7.04 µM]

NC(=O)[C@@H]1CSSCCC(=O)N[C@@H](CCCCN=C(N)N)C(=O)NCC(=O)N[C@@H](CC(=O)O)C(=O)N[C@@H](Cc2c[nH]c3ccccc23)C(=O)N2CCC[C@H]2C(=O)N1 ([Mpa][hArg]GDWPC-NH2; disulfide 1-7)
inactive: outcome [1] | outcome [2] | outcome [3] | outcome [4] | outcome [10] | outcome [6] | outcome [7] | Potency [8] | outcome [9]

CC(C)OC(=O)CCC(=O)OC(C)C
inactive: outcome [1] | outcome [2] | outcome [3] | outcome [4] | outcome [6] | outcome [7] | Potency [8] | outcome [9]

CC1OCCC1=O (stereo not drawn)
inactive: outcome [1] | outcome [2] | outcome [3] | outcome [4] | outcome [10] | outcome [6] | outcome [7] | Potency [8] | outcome [9]

CC1CC(=O)CC(C)(C)C1 (stereo not drawn)
inactive: outcome [1] | outcome [2] | outcome [3] | outcome [4] | outcome [10] | outcome [6] | outcome [7] | Potency [8] | outcome [9]

C=CCSSCCC
inactive: outcome [1] | outcome [2] | outcome [3] | outcome [4] | outcome [10] | outcome [6] | outcome [7] | Potency [8] | outcome [9]

CN(C)CCCCl
inactive: outcome [1] | outcome [2] | outcome [3] | outcome [4] | outcome [10] | outcome [6] | outcome [7] | Potency [8] | outcome [9]

CCc1occc(=O)c1O
inactive: outcome [1] | outcome [2] | outcome [3] | outcome [4] | outcome [10] | outcome [6] | outcome [7] | Potency [8]

CO/N=C(/C(=O)N[C@@H]1C(=O)N2C(C(=O)[O-])=C(C[n+]3ccn4ncccc43)CS[C@H]12)c1nsc(N)n1
inactive: outcome [1] | outcome [2] | outcome [3] | outcome [4] | outcome [10] | outcome [6] | outcome [7] | Potency [8] | outcome [9]

Cc1ccc(C(=O)O)cc1[N+](=O)[O-]
inactive: outcome [1] | outcome [3] | outcome [4] | outcome [5] | outcome [10] | outcome [6] | outcome [7]

Cc1ccc(N)cc1S(=O)(=O)O
inactive: outcome [1] | outcome [2] | outcome [3] | outcome [4] | outcome [10] | outcome [6] | outcome [7] | Potency [8] | outcome [9]

CC(C)[C@H]1CC[C@H](C)C[C@@H]1O
inactive: outcome [1] | outcome [3] | outcome [4] | outcome [5] | outcome [10] | outcome [6] | outcome [7]

CN1C[C@@H]2C[C@H]1CN2c1cc2c(cc1F)c(=O)c(C(=O)O)cn2C1CC1
inactive: outcome [1] | outcome [2] | outcome [3] | outcome [4] | outcome [10] | outcome [6] | outcome [7] | Potency [8] | outcome [9]

CCCSSCCC
inactive: outcome [1] | outcome [2] | outcome [3] | outcome [4] | outcome [10] | outcome [6] | outcome [7] | Potency [8] | outcome [9]

Cc1ccc(C(C)NC(=O)[C@@H](NC(=O)OC(C)C)C(C)C)cc1 (stereo partly drawn)
inactive: outcome [1] | outcome [2] | outcome [3] | outcome [4] | outcome [6] | outcome [7] | Potency [8] | outcome [9]

N#Cc1cscn1
inactive: outcome [1] | outcome [3] | outcome [4] | outcome [5] | outcome [10] | outcome [6] | outcome [7]
